Data taken from ChEMBL document CHEMBL1961873, “Compounds: GSK PKIS; Assays: Nanosyn kinase panel” (2012).

target: Non-receptor tyrosine-protein kinase TYK2 (Homo sapiens) (UniProt P29597); conditions: at 1 µM;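 also: values are mean percent inhibition of TYK2 kinase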
Sequence (P29597 whole entry): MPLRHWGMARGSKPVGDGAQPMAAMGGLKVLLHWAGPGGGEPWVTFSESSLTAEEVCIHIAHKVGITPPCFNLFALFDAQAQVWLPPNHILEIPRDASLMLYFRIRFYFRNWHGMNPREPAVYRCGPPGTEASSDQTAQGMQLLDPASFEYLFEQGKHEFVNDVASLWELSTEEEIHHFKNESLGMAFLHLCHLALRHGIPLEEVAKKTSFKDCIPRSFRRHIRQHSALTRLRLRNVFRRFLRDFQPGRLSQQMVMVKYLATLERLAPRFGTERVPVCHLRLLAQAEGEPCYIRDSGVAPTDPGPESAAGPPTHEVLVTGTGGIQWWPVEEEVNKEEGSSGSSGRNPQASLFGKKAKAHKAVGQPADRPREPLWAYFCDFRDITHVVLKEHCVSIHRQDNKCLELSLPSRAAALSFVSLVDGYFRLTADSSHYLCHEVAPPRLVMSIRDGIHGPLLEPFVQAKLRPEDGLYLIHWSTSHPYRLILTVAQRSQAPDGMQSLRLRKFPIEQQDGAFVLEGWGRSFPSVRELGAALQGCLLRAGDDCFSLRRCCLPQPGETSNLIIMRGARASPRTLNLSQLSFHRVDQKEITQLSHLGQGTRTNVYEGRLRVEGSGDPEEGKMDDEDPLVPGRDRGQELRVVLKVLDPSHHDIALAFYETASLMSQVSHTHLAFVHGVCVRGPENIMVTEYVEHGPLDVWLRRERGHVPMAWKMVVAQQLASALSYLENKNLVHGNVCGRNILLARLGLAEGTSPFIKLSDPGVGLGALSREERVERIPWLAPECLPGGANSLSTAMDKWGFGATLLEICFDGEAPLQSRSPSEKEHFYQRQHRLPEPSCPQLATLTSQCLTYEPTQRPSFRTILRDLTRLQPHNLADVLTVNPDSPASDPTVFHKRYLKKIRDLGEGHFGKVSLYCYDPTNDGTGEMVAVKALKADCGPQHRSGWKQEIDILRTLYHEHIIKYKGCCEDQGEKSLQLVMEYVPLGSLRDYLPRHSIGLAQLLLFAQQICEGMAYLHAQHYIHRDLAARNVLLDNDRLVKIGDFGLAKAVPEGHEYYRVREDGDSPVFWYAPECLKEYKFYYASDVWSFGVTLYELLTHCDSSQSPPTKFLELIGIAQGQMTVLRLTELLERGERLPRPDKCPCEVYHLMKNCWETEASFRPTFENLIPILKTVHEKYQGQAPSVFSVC

| SMILES | inhibition |
| --- | --- |
| COc1cc(Nc2nccc(-c3cnn4ncccc34)n2)cc(OC)c1 | 31.8% |
| NS(=O)(=O)c1cccc(-c2cc3ccncc3cc2OCc2ccccc2)c1 | -5.35% |
| CCS(=O)(=O)c1ccc(OC)c(Nc2nccc(N(C)c3ccc4c(C)n[nH]c4c3)n2)c1 | -2.86% |
| NS(=O)(=O)c1ccc(N/N=C2\C(=O)Nc3ccc(Cl)cc32)cc1 | 0.36% |
| OCc1ccc(-c2nc(-c3ccccn3)c(-c3ccc4c(c3)OCO4)[nH]2)cc1 | -3.23% |
| NC(=O)c1cccc(Nc2nccc(Nc3cccc(F)c3)n2)c1 | 32.4% |
| ON=C1CCc2cc(-c3nc(C4CCNCC4)[nH]c3-c3ccncc3)ccc21 | -0.2% |
| CN(C)C(=O)O[C@H]1CN[C@H](C#Cc2cc3ncnc(Nc4ccc(OCc5cccc(F)c5)c(Cl)c4)c3s2)C1 | -2.89% |
| Cc1cc(Cl)cc2c1NC(=O)C2=NNc1ccc(S(N)(=O)=O)cc1 | 0.66% |
| COc1ccc(-c2nn3ncccc3c2-c2ccnc(Nc3cccc(C(F)(F)F)c3)n2)cc1 | -0.27% |
| O=C(Nc1ccc(Oc2ccc3[nH]c(NC(=O)c4ccco4)nc3c2)cc1)Nc1cc(C(F)(F)F)ccc1F | -3.76% |
| NS(=O)(=O)c1cccc(Nc2cc(-c3ccc(F)cc3)n[nH]2)c1 | -1.33% |
| CS(=O)(=O)Nc1cccc(-c2ccc3c(NC(=O)C4CC4)n[nH]c3c2)c1 | -0.54% |
| Cc1ccc2c(c1)/C(=N/Nc1ccc(S(N)(=O)=O)cc1)C(=O)N2 | 1.67% |
| COc1cc2ncn(-c3cc(OCc4ccccc4S(C)(=O)=O)c(C#N)s3)c2cc1OC | 1.09% |
| Nc1ccc(C#Cc2cncnc2Nc2ccc(OCc3cccc(F)c3)c(Cl)c2)cc1 | -2.76% |
| Cc1nc(-c2ccccc2)n2nc(NCCCN3CCOCC3)ncc12 | 0.82% |
| CCOc1nccc2c1nc(-c1nonc1N)n2CC | 1.21% |
| COc1cc(/C=N/Nc2ncnc3c2cnn3C(C)C)ccc1O | 4.77% |
| NS(=O)(=O)c1ccc(-c2cc3ccncc3cc2OCc2ccccc2)cc1 | -0.94% |
| CN(C)CCCn1c(-c2nonc2N)nc2cnccc21 | -2.04% |
| Cc1ccc(O)cc1Nc1ccnc2ccc(S(C)(=O)=O)cc12 | 9.66% |
| Cc1ccc2c(-c3ccnc(Nc4ccc5c(c4)OCCO5)n3)c(-c3ccc(C(F)(F)F)cc3)nn2n1 | 0.31% |
| CCn1c(-c2nonc2N)nc2c(C#CC(C)(C)O)nc(OCCNC)cc21 | -2.59% |
| Cc1ccc(NC(=O)CC2CC2)cc1-c1ccc(C(=O)NCC2CC2)cc1 | -2.78% |
| Oc1cccc(-c2nc(-c3ccccc3)[nH]c2-c2ccncc2)c1 | -1.42% |

target: T1, Tyrosine-protein kinase receptor TYRO3 (Homo sapiens) (UniProt Q06418); conditions: at 0.1 µM;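 also: reported percentages are averaged inhibition values of TYRO3 kinase activity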
T1 sequence (whole entry): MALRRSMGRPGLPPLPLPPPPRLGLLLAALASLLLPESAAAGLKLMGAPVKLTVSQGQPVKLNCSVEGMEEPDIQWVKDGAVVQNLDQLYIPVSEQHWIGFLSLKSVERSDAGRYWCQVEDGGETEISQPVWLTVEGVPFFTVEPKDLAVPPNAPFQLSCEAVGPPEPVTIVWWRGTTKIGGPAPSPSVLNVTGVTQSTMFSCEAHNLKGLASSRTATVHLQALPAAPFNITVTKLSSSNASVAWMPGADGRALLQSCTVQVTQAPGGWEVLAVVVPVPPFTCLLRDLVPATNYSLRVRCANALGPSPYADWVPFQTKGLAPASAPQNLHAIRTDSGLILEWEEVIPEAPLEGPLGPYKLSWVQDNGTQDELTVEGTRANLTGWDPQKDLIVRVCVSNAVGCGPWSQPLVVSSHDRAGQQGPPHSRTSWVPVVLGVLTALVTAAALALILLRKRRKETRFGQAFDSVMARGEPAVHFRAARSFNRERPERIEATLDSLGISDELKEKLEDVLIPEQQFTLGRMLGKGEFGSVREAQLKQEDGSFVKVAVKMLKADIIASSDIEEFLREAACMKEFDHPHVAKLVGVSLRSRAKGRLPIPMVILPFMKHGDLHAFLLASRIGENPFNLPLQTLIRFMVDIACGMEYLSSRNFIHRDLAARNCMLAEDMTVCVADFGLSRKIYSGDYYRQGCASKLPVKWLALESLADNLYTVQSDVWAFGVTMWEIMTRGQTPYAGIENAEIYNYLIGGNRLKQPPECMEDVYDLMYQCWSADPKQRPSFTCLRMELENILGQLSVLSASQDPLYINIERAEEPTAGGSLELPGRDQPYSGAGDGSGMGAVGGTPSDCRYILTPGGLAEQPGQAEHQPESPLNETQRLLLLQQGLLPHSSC

| SMILES | inhibition |
| --- | --- |
| Nc1nccc(-c2c(-c3ccc(F)cc3)ncn2CCCN2CCOCC2)n1 | 3.82% |
| NS(=O)(=O)c1ccc(Nc2cc(-c3cccc(O)c3)n[nH]2)cc1 | 3.41% |
| C[C@@H](Oc1cc(-n2cnc3ccc(OC[C@@H](O)CO)cc32)sc1C(N)=O)c1ccccc1Cl | -0.16% |
| CN1CCN(C(=O)c2ccc(NC(=O)Nc3ccc(N(C)c4ccnc(Nc5ccc(CS(C)(=O)=O)cc5)n4)cc3)cc2)CC1 | 2.23% |
| Nc1nccc(-c2c(-c3ccc(F)cc3)nn3cc(C(F)(F)F)ccc23)n1 | 0.03% |
| COc1cccc(-n2nc(C)c3c(N/N=C(\C)c4ccncc4)ncnc32)c1 | 1.37% |
| CN(C)c1cc2c(Nc3ccc4c(cnn4Cc4ccccc4)c3)ncnc2cn1 | 0.23% |
| CC(C)c1ccc2c(c1)NC(=O)/C2=N/Nc1ccc(S(N)(=O)=O)cc1 | -0.25% |
| COc1cc(Nc2nccc(-c3cnn4ncccc34)n2)cc(OC)c1 | 1.77% |
| NS(=O)(=O)c1cccc(-c2cc3ccncc3cc2OCc2ccccc2)c1 | 2.68% |
| CCS(=O)(=O)c1ccc(OC)c(Nc2nccc(N(C)c3ccc4c(C)n[nH]c4c3)n2)c1 | 1.44% |
| NS(=O)(=O)c1ccc(N/N=C2\C(=O)Nc3ccc(Cl)cc32)cc1 | 3.25% |
| OCc1ccc(-c2nc(-c3ccccn3)c(-c3ccc4c(c3)OCO4)[nH]2)cc1 | 3.25% |
| NC(=O)c1cccc(Nc2nccc(Nc3cccc(F)c3)n2)c1 | 10.5% |
| ON=C1CCc2cc(-c3nc(C4CCNCC4)[nH]c3-c3ccncc3)ccc21 | 0.16% |
| CN(C)C(=O)O[C@H]1CN[C@H](C#Cc2cc3ncnc(Nc4ccc(OCc5cccc(F)c5)c(Cl)c4)c3s2)C1 | 2.23% |
| Cc1cc(Cl)cc2c1NC(=O)C2=NNc1ccc(S(N)(=O)=O)cc1 | 1.11% |

| SMILES | inhibition |
| --- | --- |
| COc1ccc(-c2nn3ncccc3c2-c2ccnc(Nc3cccc(C(F)(F)F)c3)n2)cc1 | 1.68% |
| O=C(Nc1ccc(Oc2ccc3[nH]c(NC(=O)c4ccco4)nc3c2)cc1)Nc1cc(C(F)(F)F)ccc1F | 5.34% |
| NS(=O)(=O)c1cccc(Nc2cc(-c3ccc(F)cc3)n[nH]2)c1 | 4.42% |
| CS(=O)(=O)Nc1cccc(-c2ccc3c(NC(=O)C4CC4)n[nH]c3c2)c1 | 2.53% |
| Cc1ccc2c(c1)/C(=N/Nc1ccc(S(N)(=O)=O)cc1)C(=O)N2 | -0.02% |
| COc1cc2ncn(-c3cc(OCc4ccccc4S(C)(=O)=O)c(C#N)s3)c2cc1OC | 4.94% |
| Nc1ccc(C#Cc2cncnc2Nc2ccc(OCc3cccc(F)c3)c(Cl)c2)cc1 | 2.47% |
| Cc1nc(-c2ccccc2)n2nc(NCCCN3CCOCC3)ncc12 | 0.92% |
| CCOc1nccc2c1nc(-c1nonc1N)n2CC | 3.25% |
| COc1cc(/C=N/Nc2ncnc3c2cnn3C(C)C)ccc1O | 4.41% |
| NS(=O)(=O)c1ccc(-c2cc3ccncc3cc2OCc2ccccc2)cc1 | 3.82% |
| CN(C)CCCn1c(-c2nonc2N)nc2cnccc21 | 1.74% |
| Cc1ccc(O)cc1Nc1ccnc2ccc(S(C)(=O)=O)cc12 | 4.42% |
| Cc1ccc2c(-c3ccnc(Nc4ccc5c(c4)OCCO5)n3)c(-c3ccc(C(F)(F)F)cc3)nn2n1 | -0.13% |
| CCn1c(-c2nonc2N)nc2c(C#CC(C)(C)O)nc(OCCNC)cc21 | 2.56% |
| Cc1ccc(NC(=O)CC2CC2)cc1-c1ccc(C(=O)NCC2CC2)cc1 | 2.48% |
| Oc1cccc(-c2nc(-c3ccccc3)[nH]c2-c2ccncc2)c1 | 3.99% |
